Most compounds without a hit are left out; they make up all but 2.8% or so of the library.
MsrA inhibitor: inhibits bovine methionine sulfoxide reductase A; inhibition, % at 15.5 µM; AID 651718; purified bovine MsrA, absorbance read-out; actives 0.75% (n = 360,000); in the data active = inhibition above about 4.5%
MsrA act: activators of bovine methionine sulfoxide reductase A. purified bovine MsrA, absorbance read-out. activation, % at 10.6 µM. actives 0.3% (n = 360,000). AID 602163; in the data active = activation above about 7.5%
HGIII-sPLA2 inh: Inhibits HGIII-sPLA2 liposome hydrolysis, primary screen; Q9NZ20; QFRET BODIPY PC-A2 liposome hydrolysis, fluorescence; inhibition, % at 12.2 µM; actives 0.56% (n = 370,000); AID 743126;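 active = inhibition above mean plus 3 SD of compounds lying within the high and low control bounds, cut at about 19% in these data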
Target sequence (Q9NZ20 whole entry, looked up): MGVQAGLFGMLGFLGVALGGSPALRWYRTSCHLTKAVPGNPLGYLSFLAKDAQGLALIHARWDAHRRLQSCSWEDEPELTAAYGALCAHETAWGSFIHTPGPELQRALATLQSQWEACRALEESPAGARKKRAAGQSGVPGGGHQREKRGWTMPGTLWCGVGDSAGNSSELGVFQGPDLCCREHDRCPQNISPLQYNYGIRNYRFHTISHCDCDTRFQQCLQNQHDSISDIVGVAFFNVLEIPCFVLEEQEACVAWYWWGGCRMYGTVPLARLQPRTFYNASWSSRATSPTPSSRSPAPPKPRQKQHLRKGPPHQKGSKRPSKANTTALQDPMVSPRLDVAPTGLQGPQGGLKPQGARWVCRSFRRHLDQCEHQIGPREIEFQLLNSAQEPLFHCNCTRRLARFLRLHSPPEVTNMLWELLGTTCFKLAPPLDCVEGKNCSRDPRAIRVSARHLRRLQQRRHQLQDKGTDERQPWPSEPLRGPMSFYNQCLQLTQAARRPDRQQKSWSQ
rCAG binder: molecules binding r(CAG) RNA repeats. r(CAG) RNA repeat, TO-PRO-1 dye displacement fluorescence. inhibition, % at 3 µM. actives 1.3% (n = 370,000);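 active = inhibition above the plate cutoff, the mean of all test compounds on that plate plus 3 SD, cut at about 35% in these data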;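 note: higher means more dye released from RNA so lower well fluorescence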
Of the large screens only hits and unclear results are named; the others gave an inactive call.

CC(C)OC(=O)c1ccc(NCc2cc(O)ccc2O)cc1	HGIII-sPLA2 inh 22.2
O=C(N/N=C/c1ccccc1)c1ccc2c(c1)OCO2	none
CCOC(=O)CCCCC(=O)c1[nH]c(=O)[nH]c1CSc1nc(-c2ccccc2)c(C#N)c(=O)[nH]1	rCAG binder 56
Cc1csc(NC(=O)c2cnc3ccccc3n2)n1	none
Cc1ccc(-c2n[nH]c(=S)n2/N=C/C=C/c2ccccc2[N+](=O)[O-])cc1	rCAG binder 39.9
CCN(CC(=O)NCc1ccncc1)S(=O)(=O)c1ccccc1	none
CN(C)c1ccc(C(=O)C(=O)c2ccccc2)cc1	MsrA inhibitor 4.6
COc1ccc(/C=C/C(=O)Nc2ccccc2)cc1OC	none
CC1CCN(S(=O)(=O)c2ccc(C(=O)Nc3nnc(-c4ccncc4)o3)cc2)CC1	none
O=C(Nc1ccccc1)c1ccc2nc(-c3ccco3)c(-c3ccco3)nc2c1	rCAG binder 74.4
Cc1cc2c(cc1C)-n1nnnc1C(N1CCN(c3ccccn3)CC1)C(c1ccc3c(c1)OCO3)=N2 (configuration not stated)	none (no result: MsrA act)
COc1ccc(Cl)cc1S(=O)(=O)NC(C)c1cnn(-c2ccccn2)c1C (configuration not stated)	none
CCOC(=O)C1Nc2ccc(C(F)(F)F)cc2C2c3ccccc3CC12 (configuration not stated)	none
N#Cc1c(-c2ccco2)nc(SCc2ccc(F)cc2)[nH]c1=O	rCAG binder 49.9
COc1ccc2c(c1)OC[C@H]1[C@H]2N2C(=O)c3ccccc3NC(=O)[C@@]2(C)[C@H]1c1ccccc1	HGIII-sPLA2 inh 38.6
O=CN/N=C/c1c(O)ccc2ccccc12	none
O=C1C(Cl)=C(NCCc2ccccc2)C(=O)c2ccccc21	none
CCCCN(CC)CCNC(=O)c1cc2c(=O)n(CC)c3ccccc3c2s1	none
Cn1ncc2c(Nc3ccc(O)cc3)nc(Cl)nc21	none
COc1ccc(OC)c(N(CC(=O)NCc2ccccc2)S(=O)(=O)c2ccc(OC)c(OC)c2)c1	none
O=C1CCCc2oc3c(cc(NS(=O)(=O)c4ccc5c6c(cccc46)C(=O)N5)c4ccccc43)c21	rCAG binder 46
Cc1csc(NC(=O)/C=C/c2ccc3c(c2)OCO3)n1	MsrA inhibitor 4.6
C/C(=N\Nc1cc(-c2ccccc2)nc(-c2ccc(Br)cc2)n1)c1cccc(N)c1	rCAG binder 42.6
CN(C)c1nc(NCc2ccccc2)nc(SCC(=O)Nc2ccccc2)n1	MsrA act 18.0
COc1ccc(C(c2nnnn2C2CCCC2)N2CCC(C)CC2)cc1 (configuration not stated)	none
C#CCOc1ccc(C2C3=C(CC(C)(C)CC3=O)N(CC(=O)O)C3=C2C(=O)CC(C)(C)C3)cc1	none
COc1ccc(C(=O)/C=C/c2ccc(O)cc2)c(O)c1CC=C(C)C	rCAG binder 53
Cc1cc(N)ncc1[N+](=O)[O-]	MsrA inhibitor 4.6
O=C(O)CN1C(=O)/C(=C/c2cccc(Cl)c2)Oc2ccccc21	rCAG binder 52
COc1ccc(/C=C(/NC(=O)c2ccccc2OC)C(=O)Nc2ccc(C(=O)O)cc2)cc1	none
CCN(C(=O)COC(=O)/C=C/c1ccccc1[N+](=O)[O-])C1CCS(=O)(=O)C1 (configuration not stated)	none
COc1ccc(N2C(=O)CN=C2Nc2nc(C)cc(C)n2)cc1	MsrA inhibitor 4.5
O=C(NCCN1CCc2ccccc2C1)Nc1ccc([N+](=O)[O-])cc1	HGIII-sPLA2 inh 21.3
O=C(CCl)N1N=C(c2ccco2)CC1c1ccco1 (configuration not stated)	none
Cc1ccsc1/C=N/NC(=O)c1c[nH]c2ccccc12	MsrA inhibitor 5.1
CCOc1ccc(C(=O)c2nc3c(n2O)CCCC3)cc1	MsrA inhibitor 5.0
COc1ccc(NC(=O)COC(=O)CC23CC4CC(CC(C4)C2)C3)c([N+](=O)[O-])c1	none
COC(=O)c1ccc(=O)c2nc3/c(=C/O)c(O)cc(=O)c3[nH]c12	rCAG binder 69.0
COc1ccc(-c2ccc(/C=C(\NC(=O)c3ccccc3)C(=O)N3CCOCC3)o2)cc1	MsrA inhibitor 4.6
O=C(O)c1ccccc1NS(=O)(=O)c1ccc(N/N=C/c2cccc(O)c2O)c([N+](=O)[O-])c1	rCAG binder 91.6
O=c1cnnc(N/N=C/c2cccs2)[nH]1	MsrA inhibitor 4.6
COc1ccccc1NC(=S)NCC1CCC(CNC(=S)Nc2ccccc2OC)CC1 (configuration not stated)	none
Oc1ccc(/C=N/n2c(-c3ccccc3)n[nH]c2=S)cc1Br	MsrA inhibitor 4.6
COc1ccc(CNC(=O)C/C(C)=N/NC(=O)Cc2ccc(OC)c(OC)c2)cc1	none
Cc1ccsc1/C=C(\CC(=O)O)c1nc2ccccc2o1	MsrA inhibitor 4.6
COc1ccc(N=C2S/C(=C\c3ccc(OC(C)C(=O)O)c(OC)c3)C(=O)N2CCc2c[nH]c3ccccc23)cc1 (configuration not stated)	rCAG binder 49.0
O=C(COc1ccc2ccccc2c1)Nc1cccc(C(=O)Nc2ccccc2C(=O)O)c1	rCAG binder 82.8
O=C(Nc1ccc(S(=O)(=O)Nc2ncccn2)cc1)c1nn(Cc2ccccc2)c(=O)c2ccccc12	none
COc1ccc(N2CCN(C(=O)CSc3ncnc4scc(-c5ccc(C)cc5)c34)CC2)cc1	none
Cc1cc2n(n1)C(c1ccccc1Cl)Nc1ccccc1-2 (configuration not stated)	none
CCOc1cc(C(N)=O)cc(Cl)c1OCc1ccccc1	none
CS(=O)(=O)N(CC(=O)N1CCC(C(N)=O)CC1)Cc1ccc(Cl)c(Cl)c1	none
CCCCc1cc(=O)oc2c(CN3CCCC3)c(O)c(Cl)cc12	none
CC(=O)N1CCc2c(sc(NC(=O)c3cccc(N4C(=O)CCC4=O)c3)c2C(N)=O)C1	MsrA inhibitor 4.8
N#Cc1ccccc1S(=O)(=O)N1CCN(C(=O)CN2CCCC2c2cccs2)CC1 (configuration not stated)	none
O=c1c2cc(F)ccc2sn1-c1ccccc1Cl	none
COC(=O)c1cc(CC(=O)c2ccc(O)cc2O)c(C)o1	MsrA inhibitor 7.2
Cc1cc(NS(=O)(=O)c2ccc(NC(=O)Cc3ccccc3)cc2)nc(C)n1	none
COc1ccc(NC(=O)/C(C#N)=C\c2ccc(-c3cc(C(=O)O)ccc3C)o2)cc1	rCAG binder 59.4
COc1cc2cc(C(=O)Nc3ccc4c(c3)OCCO4)[nH]c2cc1OC	MsrA inhibitor 4.6
C(=N\Nc1ccc2nncn2n1)/c1ccco1	none
COc1ccc(Cl)cc1-n1c(=S)sc2c(=O)[nH]c(SCC(=O)C(C)(C)C)nc21	rCAG binder 84.4
O=[N+]([O-])c1cc(-c2ccc(/C=N/n3cnnc3)o2)ccc1Cl	none
O=Nc1c(O)[nH]c2ccc(F)cc12	none
COc1cccc(/C=N/NC(=S)NC2CC3CCC2C3)c1OC (configuration not stated)	none

Screening data: PubChem BioAssay, The Scripps Research Institute Molecular Screening Center
